Screening results (PubChem)
This is a sample that favours compounds with a hit; in the whole collection about 0.6% have one here.
CD11b adhes inh: CD11b/CD18-fibrinogen binding inhibition; P05107+P11215; K562 CD11b/CD18 adhesion to fibrinogen, ATPlite luminescence; Mn2+ added to activate the integrin; inhibition, % at 10 µM; hit rate 0.54% among 93,000; AID 1497;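 active means primary inhibition of 50% or more at 10 µM, then 40% or more on retest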
CD11b adhes enh: CD11b/CD18-fibrinogen binding enhancement; hit rate 0.07% among 93,000; K562 CD11b/CD18 adhesion to fibrinogen, ATPlite luminescence; activation, % at 10 µM;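 active means 10 µM primary screen giving 50% or more activity, confirmed by 40% or more on retest at that dose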
WNV protease inh: blocks West Nile virus NS2B-NS3 protease activity; P06935; WNV NS2B-NS3 protease, fluorogenic substrate Ex360/Em465; hits give low values; z-score (test concentration not listed); hit rate 0.18% among 65,000; AID 577; in the data active means z-score below about -3
Target sequence (P06935 1371-1501 limits assumed): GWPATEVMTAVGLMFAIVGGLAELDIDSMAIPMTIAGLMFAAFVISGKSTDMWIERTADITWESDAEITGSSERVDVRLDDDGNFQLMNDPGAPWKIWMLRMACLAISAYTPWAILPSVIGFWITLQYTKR
Target sequence (P06935 1502-1679 limits assumed): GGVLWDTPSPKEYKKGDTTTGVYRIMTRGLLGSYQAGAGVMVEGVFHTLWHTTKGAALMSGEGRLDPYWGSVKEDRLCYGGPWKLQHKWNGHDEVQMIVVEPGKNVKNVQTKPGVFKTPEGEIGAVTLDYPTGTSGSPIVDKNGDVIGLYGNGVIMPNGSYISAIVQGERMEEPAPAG
An asterisk follows results filed as active; . = no result shown.

SMILES | CD11b adhes inh | CD11b adhes enh | WNV protease inh
CN(C)c1ccc(C2N(c3cccc(Cl)c3)C(=O)C3CCCN32)cc1 (configuration not stated) | . | . | 0.33
Cc1ccc2c(nc3s/c(=C/c4cccs4)c(=O)n32)c1C | 15 | 33 | -0.07
O=C(CCNS(=O)(=O)c1cccs1)NCc1ccccc1 | 8 | -2 | .
Cc1oc(-c2ccc(Cl)cc2)nc1CN1CCCC(C(=O)N2CCc3ccccc32)C1 (configuration not stated) | . | . | -1.6
Cc1ccc(/C=C/C(=O)Nn2cnnc2)cc1 | 4 | -3 | .
Cc1ccc(N2C(=N)/C(=C3/Nc4ccccc4S3)C(c3ccccc3)C2=O)cc1 (configuration not stated) | 38 | 0 | .
N#C/C(=N\Nc1cccc(Cl)c1)C(=O)c1ccccc1 | 98* | -11 | .
CCN1CCN(CCNC(=O)C2CCCN(Cc3nc(-c4cccc(Cl)c4)oc3C)C2)CC1 (configuration not stated) | 6 | 0 | -1.2
COc1ccc(-c2cn3c4c(sc3n2)CCCC4)cc1 | 55* | -4 | -1.1
COC(=O)c1cc(NC(=O)c2ccc(Cn3cc(Cl)cn3)o2)cc(C(=O)OC)c1 | -3 | 76 | -0.18
COc1cc(/C=C(/C#N)c2nc3ccccc3[nH]2)ccc1OCC(=O)Nc1ccccc1C | -3 | 204* | .
Cc1cc(/C=C(\C#N)C(=O)OCC(=O)Nc2ccc(OC(F)F)cc2)c(C)n1CC(C)C | 51 | 2 | .
CSc1ncc(Cl)c(C(=O)C(C#N)c2nc3c(C)cc(C)cc3c(=O)[nH]2)n1 (configuration not stated) | . | . | -0.86
Clc1ccc(Cc2nn3c(Cn4nnc5ccccc54)nnc3s2)cc1 | 7 | 0 | -0.57
COc1ccc(C2C(C#N)=C(N)OC3=C2C(=O)CC(C)(C)C3)cc1Cn1nc(C)c([N+](=O)[O-])c1C (configuration not stated) | 12 | 0 | .
CCCn1c(C)nc2c(c1=O)c1nc3ccccc3nc1n2CCc1ccccc1 | . | . | 0.93
CC1CCN(c2nc3ccc(C(=O)N4CCN(Cc5ccc6c(c5)OCO6)CC4)cc3s2)CC1 | 56* | -4 | .
C=CCn1c(NS(=O)(=O)c2ccccc2)c(S(=O)(=O)c2ccc(C)cc2)c2nc3ccccc3nc21 | 96* | -10 | .
COc1ccc(-c2nc(CS(=O)(=O)CC(=O)NCCc3cc(OC)ccc3OC)c(C)o2)cc1 | . | . | 0.91
Cc1cc(C(=O)NNC(=S)NC(=O)/C=C/c2ccccc2Cl)n[nH]1 | 65* | 1 | .
Cc1cccc(S(=O)(=O)C(C#N)c2nc3ccccc3nc2N2CCOCC2)c1 (configuration not stated) | 58* | 0 | 1.5
CC(C)(C)C(=O)Nc1cc2nn(-c3ccccc3)nc2cc1Cl | 99* | -14 | .
CC(C)(C)c1ccc(-c2csc(NNC3=NCCCCC3)n2)cc1 | 89* | -5 | .
COC(=O)Cc1ccc(NC(=O)c2ccc(C)c(C)c2)cc1 | 11 | -7 | .
Cc1nc(C)c(-c2csc(NCc3ccccc3)n2)s1 | 94 | -1 | -1.2
SMILES | CD11b adhes inh | CD11b adhes enh | WNV protease inh
COCCn1c(-c2ccc(Cl)cc2)cnc1SCC(=O)NCCc1ccc(OC)c(OC)c1 | 53* | -2 | .
CC1=CC(C)(C)N(S(=O)(=O)c2ccc(F)cc2)c2ccc(C)cc21 | 36 | -3 | .
C/C(=N\NC(=O)c1ccc(Br)cc1)C1C(=O)c2ccccc2C1=O | 97* | -7 | .
CCn1c(-c2ccc(N(C)C)cc2)nc2ccccc21 | 59* | -2 | 0.77
COc1ccccc1NC(=O)c1ccc(NC(=O)CSc2ncn[nH]2)cc1 | 11 | -1 | .
CCCn1c(SCC(=O)Nc2ccc3c(c2)OCCO3)nnc1-c1ccco1 | -12 | -2 | -3.9*
O=C(CSCc1ccc(F)cc1)Nc1ccccc1 | 15 | -7 | .
CCc1nc(N)c(C#N)c(-c2ccncc2)c1C | 29 | -2 | -0.12
CCOC(=O)Cc1ccc(NC(=O)c2ccc(C(C)(C)C)cc2)cc1 | 98* | -6 | .
Cc1cc(C)nc(NC(=O)/C=C/c2ccccc2Cl)n1 | -9 | 1 | .
O=C(Nc1ccc(-n2nncc2-c2ccco2)cc1)c1cc2ccccc2oc1=O | -7 | 168* | -1.5
C=CCn1c(SCc2ccc(C#N)cc2)nnc1-c1ccc(C)cc1 | -2 | 2 | .
CCCCOc1ccc(Cl)cc1CSc1nnc(CC)n1N | -26 | 1 | -1
Cc1cccc(-n2nc3c(c2NC(=O)c2ccc(S(=O)(=O)N4CCOCC4)cc2)CSC3)c1C | 15 | 0 | -0.87
COC(=O)CSc1ncnc2c1cnn2Cc1ccccc1 | -5 | -1 | 0.51
CC(C(=O)Nc1nccs1)N1C(=O)C2CC=CCC2C1=O (configuration not stated) | -12 | 0 | 0.67
O=C(Nc1ccccc1)Nc1cc(Cl)cc(Cl)c1 | 56* | -4 | .
Brc1cc(Br)c2nc(-c3cccs3)ccc2c1 | 10 | 7 | .
O=C(NCCCN1CCOCC1)C1CC(=O)N(CCc2ccccc2)C1 (configuration not stated) | -38 | -7 | -0.23
COCCCN=C(c1ccco1)n1c(=S)nc(-c2ccco2)n(CCCOC)c1=S | 4 | -1 | -0.36
CCc1cc(C(=O)O)c(NC(=O)C(c2ccccc2)c2ccccc2)s1 | -10 | -3 | .
CCOc1ccc(NS(=O)(=O)c2cc(NC(=O)c3ccc(C)cc3)ccc2Cl)cc1 | 21 | 10 | .
Cc1cccc(N2CCN(C(=O)C3CCCCC3)CC2)c1C | 24 | -2 | 1
CCOC(=O)c1c(C)n(C)c2cc(-c3ccc(F)cc3)c(O)cc12 | -10 | -4 | .
Clc1ccc(COn2nnc3ccccc32)c(Cl)c1 | 10 | -2 | -0.35
SMILES | CD11b adhes inh | CD11b adhes enh | WNV protease inh
CC(Oc1ccc(Cl)cc1Cl)C(=O)Nc1ccc(S(=O)(=O)Nc2cnc3ccccc3n2)cc1 (configuration not stated) | 78* | 6 | .
Cc1sc2ncnc(NCC(C)(C)N3CCOCC3)c2c1C | 68* | -5 | .
O=C(CN(c1ccccc1)S(=O)(=O)c1ccccc1[N+](=O)[O-])NN=C1CCCCCCC1 | 6 | 6 | .
CCOC(=O)c1c(NC(=O)CSc2nc3cc(Cl)ccc3c(=O)n2Cc2ccco2)sc(C(=O)N(C)C)c1C | -23 | 37 | .
N#CC(c1ccc(F)cc1)c1ccc(C(=O)c2ccc(F)cc2)cc1 (configuration not stated) | 87* | -5 | .
Cc1nc2c(C(=O)NCCC(C)C)c[nH]n2c(=O)c1Cc1ccccc1F | 81* | -9 | .
CCCNC(=O)CN1C(=O)NC2(CCCc3cc(OC)ccc32)C1=O (configuration not stated) | 6 | 0 | .
COc1ccc(C(=O)NC2c3ccccc3-c3ccccc32)cc1 | 0 | 29 | .
COc1cc(CN(C(=S)NCC(=O)NC2CCCC2)C2CCCC2)cc(OC)c1OC | -18 | -6 | .
CCOC(=O)c1c(NC(=S)NC(=O)c2ccc(Cn3cc(Cl)cn3)o2)sc2c1CCC(C)C2 (configuration not stated) | -2 | 201* | .
CCOC(=O)Cc1csc(/N=C/c2c(O)n(-c3ccccc3C(F)(F)F)c(=O)c3ccccc23)n1 | 2 | 7 | .
CC(C)Oc1ccccc1C1CC(=O)Nc2c1c(=O)n(C)c(=O)n2C (configuration not stated) | 2 | 0 | .
CCc1ccc(/C=C/C(=O)c2cc(Br)ccc(=O)c2O)cc1 | 74* | -6 | .
Cc1nn(C(C)(C)C)c(OC(=O)c2cccs2)c1S(=O)(=O)c1ccccc1 | 86 | -1 | 0.18
Cc1ccc(/C=C/C(=O)c2cc(Br)ccc2OC(=O)c2ccco2)cc1 | -10 | 3 | .
Cc1ccc(CC(=O)Nc2ccccc2N2CCOCC2)cc1C | 5 | -3 | .
